From PubChem BioAssay (NCATS)
Results filed as inconclusive are left out. Activity calls are given as the source filed them. The call rests on the fitted dose curve; in most records, active means well fitted cell-killing curve with a large enough effect; inconclusive means small, poorly fitted or top-dose-only effect, or effect the other way; inactive means no such curve, though single readings can be large or run the other way.

assay: Quantitative High-Throughput drug screen in 47 multiple myeloma cell lines against the NCATS MIPE library collection: SKMM1_PLB cell viability assay (AID 1919863); conditions: SKMM1 myeloma viability, CellTiter-Glo ATP, 48 h; viability: hits give low values; further: nearly all actives have a fitted effect of over 35% in size; on viability: series mostly up to about 46 µM
Excerpt: PI: Beverly A. Mock Ph.D.
Laboratory of Cancer Biology and Genetics,
Center for Cancer Research, National Cancer Institute,
National Institute of Health, Bethesda, Maryland
Drug resistance and disease progression are common in multiple myeloma (MM) patients, underscoring the need for new therapeutic combinations. […] We hypothesized that effective combinations would reduce MYC expression and enhance p16 activity. […] These preclinical data identify potentially useful drug combinations for evaluation in drug-resistant MM and reveal potential mechanisms of combined drug sensitivity.
Described herein is the primary MIPE qHTS used to cherrypick compounds. Validated compounds were then further tested for potential synergistic activiy.
[1] Peat TJ, Gaikwad SM, Dubois W, Gyabaah-Kessie N, Zhang S, Gorjifard S, Phyo Z, Andres M, Hughitt VK, Simpson RM, Miller MA, Girvin AT, Taylor A, Williams D, D'Antonio N, Zhang Y, Rajagopalan A, Flietner E, Wilson K, Zhang X, Shinn P, Klumpp-Thomas C, McKnight C, Itkin Z, Chen L, Kazandijian D, Zhang J, Michalowski AM, Simmons JK, Keats J, Thomas CJ, Mock BA. Drug combinations identified by high-throughput screening promote cell cycle transition and upregulate Smad pathways in myeloma. Cancer Lett. 2023 Aug 1;568:216284. doi: 10.1016/j.canlet.2023.216284. Epub 2023 Jun 24. PMID: 37356470; PMCID: PMC10408729.
SEQUENCE No. (e.g., 1, 2, 3, etc.); […] (e.g., Cells, Incubation, Reagent, etc.); VALUE and DESCRIPTION.
1; Cells; 5 uL; white, solid bottom 1536-well Greiner assay plate.
2; Compounds; 23 nL; Kalypsis pin tool (Wako USA) equipped with a 1536-well pin head to transfer to the assay plates.
3; Incubation; 48 hours; 37C incubation.
4; Reagent;5uL; CellTiter Glo (Promega).
5; Detector; 425V; Luminescence; Viewlux PerkinElmer.
NOTES (numbers refer to Sequence numbers above)
1. The cell-based screening methods employed in this study were like those previously published. Briefly, the corresponding myeloma cell lines were screened in 1,536-well plates with 500 cells, 5-uL per well for inhibition of cell viability (assessed by measuring ATP levels with CellTiterGlo).
2. NCATS MIPE 4.0 library of approved and investigational drugs were added using the Kalypsis pin tool. Wells treated with DMSO only for 100% viability and media only for 0% viability were used as controls.
3. The assay plates were covered and incubated for 48 hours in a 37C, 5% CO2 incubator with controlled humidity.
4. After 48 hours, CellTilter-GloTM luminescent substrate mix (Promega) reagent was added to the assay plate and plates we incubated for 5 min at room temperature.
5. Signal was measured as median relative luminescence units on a ViewLux (PerkinElmer) multiplate reader.
[1] Heske CM, Davis MI, Baumgart JT, Wilson K, Gormally MV, Chen L, Zhang X, Ceribelli M, Duveau DY, Guha R, Ferrer M, Arnaldez FI, Ji J, Tran HL, Zhang Y, Mendoza A, Helman LJ, Thomas CJ. Matrix Screen Identifies Synergistic Combination of PARP Inhibitors and Nicotinamide Phosphoribosyltransferase (NAMPT) Inhibitors in Ewing Sarcoma. Clin Cancer Res. 2017 Dec 1;23(23):7301-7311. doi: 10.1158/1078-0432.CCR-17-1121. Epub 2017 Sep 12. PMID: 28899971; PMCID: PMC6636827.
Potency means the concentration at half of the fitted maximal effect.

Compound	viability	Potency
CO[C@H]1C[C@@H]2CC[C@@H](C)[C@@](O)(O2)C(=O)C(=O)N2CCCC[C@@H]2C(=O)O[C@H]([C@H](C)C[C@@H]2CC[C@H](OCCO)[C@H](OC)C2)CC(=O)[C@H](C)C=C(C)[C@@H](O)[C@@H](OC)C(=O)[C@H](C)C[C@H](C)C=CC=CC=C1C	66.8% (inactive)	
NC1=N[C@@]2(c3cc(NC(=O)c4ccc(F)cn4)ccc3F)COC[C@@H]2CS1	111% (inactive)	
CC(C(=O)O)c1ccc(-c2ccccc2)c(F)c1 (stereo not given)	102% (inactive)	
CCc1ccc(OCc2ccccc2C(=O)Nc2ccc3nc(C)cc(N)c3c2)cc1		6.62 µM (active)
CC(C)C(C)C=CC(C)C1CCC2C3=CC=C4CC(O)CCC4(C)C3CCC21C (stereo not given)	135% (inactive)	
NC(CO)(CO)CCc1ccc(Sc2cccc(OCc3ccccc3)c2)cc1Cl		26.4 µM (active)
CC(C)OC(=O)CCCC=CC[C@@H]1[C@H](C=C[C@@H](O)COc2cccc(C(F)(F)F)c2)[C@H](O)C[C@@H]1O		20.9 µM (active)
CC=C(C)C(=O)O[C@H]1C(C)=C[C@]23C(=O)[C@@H](C=C(CO)[C@@H](O)[C@]12O)[C@H]1[C@@H](C[C@H]3C)C1(C)C		0.0059 µM (active)
O=C(CCN1CCN(C(=O)OCc2cc(Cl)cc(Cl)c2)CC1)c1ccc2[nH]c(=O)oc2c1	136% (inactive)	
Clc1ccc(C(c2ccc(Cl)cc2)n2cc[n+](CC(OCc3ccc(Cl)cc3Cl)c3ccc(Cl)cc3Cl)c2)cc1 (stereo not given)		20.9 µM (active)
CC(C)n1nc(-c2ccc3oc(N)nc3c2)c2c(N)ncnc21		0.0074 µM (active)
COc1cc2ncnc(-n3nc(-c4ccccn4)nc3N)c2cc1OC		0.662 µM (active)
O=C(Nc1c(Cl)cncc1Cl)c1ccc(OC(F)F)c(OCC2CC2)c1	111% (inactive)	
CC(C)C(=O)Nc1ncc(-c2cc(C(F)F)nn2-c2c(Cl)cccc2Cl)s1		16.6 µM (active)
NC(=O)[C@@H](CCC(F)(F)F)N(Cc1ccc(-c2ncon2)cc1F)S(=O)(=O)c1ccc(Cl)cc1		0.187 µM (active)
Nc1ncnc2c1nc(Cl)n2[C@@H]1O[C@H](CO)[C@@H](O)[C@@H]1O		14.8 µM (active)
COc1cc(O)c2c(c1)C(=O)c1cc(C)cc(O)c1C2=O	131% (inactive)	
CC(=Cc1ccccc1)C=C1SC(=S)N(CC(=O)O)C1=O	123% (inactive)	
O=C1NC(=O)C(=Cc2cccc(C(F)(F)F)c2)S1		14.8 µM (active)
NC(=O)NN=Cc1ccc([N+](=O)[O-])o1	122% (inactive)	

Compound	viability	Potency
O=C(CCCCCCC(=O)Nc1ccccc1)NO		3.72 µM (active)
N#C[C@H]1C[C@H]2C[C@@H]2N1C(=O)[C@@H](N)C12CC3CC(CC(O)(C3)C1)C2	119% (inactive)	
N[C@H](CSC(c1ccccc1)(c1ccccc1)c1ccccc1)C(=O)O		10.5 µM (active)
Clc1cc(Cl)cc(CNc2ncncc2-c2ccc3c(c2)OCO3)c1		16.6 µM (active)
CO[C@H]1C(=O)[C@]2(C)[C@@H](OC)C[C@H]3OC[C@@]3(OC(C)=O)[C@H]2[C@H](OC(=O)c2ccccc2)[C@]2(O)C[C@H](OC(=O)[C@H](O)[C@@H](NC(=O)OC(C)(C)C)c3ccccc3)C(C)=C1C2(C)C	65.2% (inactive)	
CC1(C)CCC2=C(O1)c1ccccc1C(=O)C2=O		20.9 µM (active)
O=C(O)C(O)Cc1ccc(O)c(O)c1 (stereo not given)		11.8 µM (active)
COc1ccc(-n2c(C)c([N+](=O)[O-])c3ccc(O)cc32)cc1		4.18 µM (active)
CCNc1cc(NC2CCC(O)CC2)nc(Nc2ccc3c(ccn3Cc3ccccc3)c2)n1 (stereo not given)		18.7 µM (active)
COc1ncc(-c2ccc3nccc(-c4ccnnc4)c3c2)cc1NS(=O)(=O)c1ccc(F)cc1F		0.0118 µM (active)
COc1cc(N2CCC(N3CCN(C)CC3)CC2)ccc1Nc1ncnc(Nc2ccccc2S(=O)(=O)C(C)C)n1		23.5 µM (active)
O=C(CCc1ccc(O)cc1)c1c(O)cc(O)cc1O[C@@H]1O[C@H](CO)[C@H](O)[C@H](O)[C@H]1O	101% (inactive)	
Cc1nnc(C(C)C)n1C1C[C@H]2CC[C@@H](C1)N2CC[C@H](NC(=O)C1CCC(F)(F)CC1)c1ccccc1 (stereo not given in full)	147% (inactive)	
O=C1c2ccccc2-[n+]2ccc3c([nH]c4ccccc43)c21		2.96 µM (active)
O=C(O)C=Cc1ccc(O)c(O)c1		29.6 µM (active)
O=C1NC(=O)C(=Cc2ccc3nccnc3c2)S1		6.45 µM (active)
CO[C@H]1C[C@@H]2CC[C@@H](C)[C@@](O)(O2)C(=O)C(=O)N2CCCC[C@@H]2C(=O)O[C@H]([C@@H](C)C[C@@H]2CC[C@H](O)[C@H](OC)C2)CC(=O)[C@H](C)C=C(C)[C@@H](O)[C@@H](OC)C(=O)[C@H](C)C[C@H](C)C=CC=CC=C1C	82.9% (inactive)	
CCC(=O)NC[C@H](Cc1ccc(OCCc2nc(-c3ccccc3)oc2C)cc1)NC(C)=CC(=O)c1ccc(C(F)(F)F)cc1		18.7 µM (active)
Oc1ccc(C2=Cc3ccc(O)cc3OC2)cc1		11.8 µM (active)
O=C(NCc1ccccc1)c1csc(Nc2ccncn2)n1		18.7 µM (active)
